Source: PubChem BioAssay
tim23-1 inh: tim23-1 yeast growth inhibition. S. cerevisiae tim23-1 growth, BacTiter-Glo luminescence, 24 h. inhibition, % at 20 µM. 1.3% of 330,000 active. AID 463212;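 active = growth inhibition of the mutant yeast at or above 50%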;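 note: temperature-sensitive mutant grown at 25 °C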
B2AR ag: activates human beta-2 adrenergic receptor causing internalization | P07550 | Am2.2-beta2AR cells, FAP receptor internalization, flow cytometry | response, % (test concentration not listed) | 0.43% of 340,000 active;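 active = response above a set limit, near 3 SD of response in nonfluorescent compounds, cut at about 42% in these data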
Target sequence (P07550 whole entry, looked up): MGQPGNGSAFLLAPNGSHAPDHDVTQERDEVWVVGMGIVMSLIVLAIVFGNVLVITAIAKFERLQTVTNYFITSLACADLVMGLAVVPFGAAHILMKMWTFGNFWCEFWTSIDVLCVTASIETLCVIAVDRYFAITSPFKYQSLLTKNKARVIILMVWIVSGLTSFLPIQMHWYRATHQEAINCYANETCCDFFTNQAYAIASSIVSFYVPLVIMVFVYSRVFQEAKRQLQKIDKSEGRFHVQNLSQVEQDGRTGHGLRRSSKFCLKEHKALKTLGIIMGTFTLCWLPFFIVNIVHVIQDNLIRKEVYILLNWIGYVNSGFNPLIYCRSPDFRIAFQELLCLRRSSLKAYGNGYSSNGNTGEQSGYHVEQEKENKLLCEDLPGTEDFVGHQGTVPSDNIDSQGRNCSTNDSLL
PfHsp90 set2: growth inhibition of yeast expressing Plasmodium Hsp90; inhibition, % at 9.4 µM; 0.32% of 310,000 active; S. cerevisiae expressing PfHsp90, BacTiter-Glo ATP, 48 h; yeast lacking PDR1 and PDR3 efflux regulators;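 active = every replicate shows inhibition above about 80%, whatever the replicate mean, limit read from the data; inconclusive = mean inhibition reaches the set limit but some replicate falls short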
TIM10 inh: inhibits growth of TIM10 yeast strain. S. cerevisiae TIM10 strain growth, BacTiter-Glo luminescence, 24 h. inhibition, % at 10 µM. 1.4% of 330,000 active. AID 463195;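 active = inhibition of 40% or more at the single tested concentration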;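 note: wild-type TIM10 isogenic control strain grown at permissive 25 °C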
tim10-1 inh: tim10-1 yeast growth inhibition. 2.2% of 330,000 active. inhibition, % at 20 µM. S. cerevisiae tim10-1 ts strain growth, BacTiter-Glo, 24 h;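 active = inhibition of at least 40%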;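 note: mutant grown at 25 °C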
tim10 confirm: TIM10 yeast growth inhibition, confirmed; shares compounds with TIM10 inh; S. cerevisiae tim10 strain growth, BacTiter-Glo luminescence, 24 h; inhibition, % at 10 µM; 63% of 4,600 active; AID 463215;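 active = inhibition of yeast growth at or above a set limit in either of two replicates at 10 µM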; note: this counterscreen used the strain with wild-type TIM10
Large screens that a line does not name were inactive (follow-up assays come after a bar, where shown). In the library only some 3.8% were active in any assay of this set; here they are far more common.

COc1cc2c(cc1NC(=O)CN(C)Cc1nc3ccccc3c(=O)[nH]1)oc1ccccc12	TIM10 inh 41.7 (no result: PfHsp90 set2) | tim10 confirm inactive
COc1ccc2cc3cc(C(=O)NCCc4ccc(OC)c(OC)c4)oc3nc2c1	TIM10 inh 54.8 | tim10 confirm inactive
Cc1ccc(/C=C/C(=O)N2CCN(S(=O)(=O)c3c(C)c(C)cc(C)c3C)CC2)o1	TIM10 inh 41 | tim10 confirm inactive
CC(=O)C[C@@H](O)CC(=O)[C@@H]1OC(=O)[C@H](C)CCCCc2ccccc21	none
Cc1c(Cl)cccc1NC(=S)NCCC(C)C	TIM10 inh 49.2 | tim10 confirm 34.1
CSc1ccc2c(c1)N(CCC1CCCCN1C)c1ccccc1S2 (centres undefined)	TIM10 inh 53 | tim10 confirm inactive
Cc1cccc(N2C(=O)CC(Cn3nc(C)cc3C)C2=O)c1 (centres undefined)	none
CN(C)C(=S)N=c1ssc(=S)n1Cc1cccnc1	none (no result: tim23-1 inh, TIM10 inh, tim10-1 inh)
CCN1/C(=C/c2ccc3cc(C)ccc3[n+]2CC)Sc2cc(C)c(C)cc21	PfHsp90 set2 101.2, TIM10 inh 51.8 | tim10 confirm 78.8
CCOc1ccc(S(=O)(=O)Nc2cccc(Cl)c2)cc1	TIM10 inh 49 | tim10 confirm 43
O=C1OCCN1C(=O)[C@H]1[C@H](c2ccccc2)C(c2ccccc2)=NN1c1ccc(Br)cc1	none
CCN1C[C@@H]2[C@@H]3C(=O)N(Cc4ccccc4)C(=O)[C@@H]3[C@](Cc3ccccc3)(C1=O)N2C(=O)c1ccc(C)cc1	none (no result: tim23-1 inh, TIM10 inh, tim10-1 inh)
COc1cc(/C=C2\SC(=Nc3ccc(Cl)c(C(=O)O)c3)NC2=O)c(Br)c(Br)c1O	none
CC(NC(=S)Nc1cccc(C(F)(F)F)c1)C(C)(C)C (centres undefined)	TIM10 inh 44.7 (no result: PfHsp90 set2) | tim10 confirm inactive
CC(=O)Cc1nsc(NC(=O)c2cccc(F)c2)n1	TIM10 inh 50.1 (no result: PfHsp90 set2) | tim10 confirm inactive
COc1cccc(C(=O)Nc2cccc(-c3ccc4nncn4n3)c2)c1OC	none
CCOc1ccccc1C=NNC(=O)C1CC1	none (no result: tim23-1 inh, PfHsp90 set2, TIM10 inh, tim10-1 inh)
Cc1cccc(C)c1NC(=O)c1nc(S(=O)(=O)Cc2ccccc2)ncc1Cl	none
CC(C)(C)c1ccc(C(=O)C2CCCN(C(=O)CCn3cncn3)C2)cc1 (centres undefined)	none
CC(=O)Nc1cc(C(=O)N2CCc3ccccc3C2)ccc1Sc1ccc(Cl)cc1	TIM10 inh 41.6 | tim10 confirm inactive
COc1ccc(C(=O)n2nc(C)cc2Nc2ccccc2)cc1	none
O=C(Nc1ccc2c(c1)nc1n2CCOC1)c1ccco1	TIM10 inh 47 | tim10 confirm inactive
Cc1c(Cl)cccc1NC(=S)NCc1ccccc1Cl	none
O=C1c2ccccc2C(=O)N1SC1CCCCC1	PfHsp90 set2 105.8, TIM10 inh 65.2 | tim10 confirm 83.3
Cc1ccc(C)c(N2CCN(C(=O)C3CCN(S(=O)(=O)c4cccc5nsnc45)CC3)CC2)c1	TIM10 inh 40 | tim10 confirm 32
COc1ccc(CN=Cc2[nH]c3ccc(Br)c(Cl)c3c2O)cc1	TIM10 inh 41.3 | tim10 confirm inactive
CCOC(=O)c1ccc(NC(=S)N2CCN(C)CC2)cc1	none
CCOC(=O)N1CCN(C(=O)c2ccc3c(c2)sc2nc(-c4ccccc4)cn23)CC1	TIM10 inh 45 | tim10 confirm 53
COc1ccc(NC(=S)NCCC(c2ccccc2)c2ccccc2)c(OC)c1	TIM10 inh 45.3 | tim10 confirm 30.9
Cc1nn(Cc2ccc(C(=O)N/N=C/c3ccncc3)o2)c(C)c1Cl	none
COc1ccccc1-c1cc(C(F)(F)F)nc(S(=O)(=O)CCCC(=O)NCc2ccc(F)cc2)n1	TIM10 inh 50 (no result: PfHsp90 set2) | tim10 confirm inactive
Oc1ccc(CN2CCc3ccccc3C2)c2cccnc12	TIM10 inh 41.2 | tim10 confirm inactive
O=c1oc(-c2cccnc2)nc2ccccc12	none
Cn1c(SC(C(=O)Nc2ccc(F)cc2)c2ccccc2)nc2ccccc21 (centres undefined)	TIM10 inh 46 | tim10 confirm 43
Cc1ccc2nc(-c3ccc4c(c3)NC(=O)CO4)cn2c1	TIM10 inh 45.5 | tim10 confirm 44.7
CNC(=O)c1ccc(Nc2nc(-c3ccccc3)nc3ccccc23)cc1	TIM10 inh 40.0 | tim10 confirm inactive
CCN(CC)C(=O)N1CCN(S(=O)(=O)c2c(C)cc(C)cc2C)CC1	TIM10 inh 40.4 | tim10 confirm inactive
Cc1cccc(C)c1-c1ccc(CN2C(CC(C)C)C(=O)N(Cc3cn(CCO)nn3)CCS2(=O)=O)cc1 (centres undefined)	none (no result: tim23-1 inh, TIM10 inh, tim10-1 inh)
CCN(CC)C1CCN(C(=O)c2cc(COc3ccc(-n4cncn4)cc3)on2)C1 (centres undefined)	none
COc1ccc(N2CCN(C(=O)CSc3ncnc4scc(-c5ccc(C)cc5)c34)CC2)cc1	TIM10 inh 43.2 (no result: PfHsp90 set2) | tim10 confirm inactive
COc1ccc2cc3cc(C(=O)NCCCN4CCC(C)CC4)oc3nc2c1	TIM10 inh 77.1 | tim10 confirm 68.2
CSCCC(NC(=O)c1cccc(C)c1)C(=O)NNC(=O)c1cccs1 (centres undefined)	none (no result: PfHsp90 set2)
O=C(Nc1ccc2c(c1)nc1n2CCSC1)c1ccco1	TIM10 inh 60 (no result: PfHsp90 set2) | tim10 confirm 53
O=C(NC1CCCC1)C(c1ccc(F)cc1)N(C(=O)c1csnn1)C1CC1 (centres undefined)	none
Cc1ccc(C(=O)COC(=O)C2CC3CCCC(C2)C3=O)cc1[N+](=O)[O-] (centres undefined)	none
CCCN(CCC)CCCNC(=O)c1cc2cc3ccc(OC)cc3nc2o1	TIM10 inh 64.6 | tim10 confirm inactive
CC(NC(=S)Nc1ccc(OC(F)F)c(Cl)c1)C(C)(C)C (centres undefined)	TIM10 inh 50.5 | tim10 confirm 37.6
CC(C)(C)C(=O)OCc1nc(-c2ccc(F)cc2)cs1	TIM10 inh 40.9 | tim10 confirm 39.1
COc1ccc(-c2csc3ncnc(Cl)c23)cc1	none
CCOC(=O)c1ccc(NC(=O)c2cc3ccccc3o2)cc1	none
CC1CCCC(NC(=O)CSc2n[nH]c(=O)n2Cc2ccccc2)C1C (centres undefined)	none (no result: B2AR ag, PfHsp90 set2)
COc1ccc(CCn2c(C)cc(C(=O)CCl)c2C)cc1OC	TIM10 inh 42.4 | tim10 confirm 43.6
Brc1ccc(-c2cn3nc4c(nc3n2)CCCC4)cc1	none (no result: PfHsp90 set2)
Cc1cccc(OCC(=O)Nc2ccc(NC(=O)c3ccco3)cc2)c1	none
COC(=O)[C@@H](NCc1ccc(B(O)O)cc1)C(C)C	none (no result: tim23-1 inh, TIM10 inh, tim10-1 inh)
O=C(c1ccccc1)[C@H]1[C@H](c2ccccc2)[C@@]2(N=C(c3ccccc3)OC2=O)C2c3ccccc3C=NN21 (some centres undefined)	TIM10 inh 42.0 (no result: B2AR ag, PfHsp90 set2) | tim10 confirm inactive
CC(C)CC(=O)N1CCN(C(=O)c2ccc(-c3ccccc3)cc2)CC1	none
COc1ccc(OC)c(S(=O)(=O)N2CCCC(C(=O)NCCN3CCOCC3)C2)c1 (centres undefined)	none
N=C1N(/N=C/c2ccccc2)C(=Nc2ccccc2)C(=S)N1c1ccccc1	TIM10 inh 57 | tim10 confirm 35
CCc1cccc(C)c1NC(=O)c1cc(=O)[nH]c2ccc(S(=O)(=O)N3CCOCC3)cc12	none
